Experimental data taken from PubChem BioAssay.
Activity calls are given as the source filed them.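 Rule for the calls, unless noted: active = fluorescence slope higher than the sample average by over 3 SD (cut at about -0.22 in these data, passing the limit was not always enough); inactive = the rest.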

Experiments:
[1] = inhibitors of TNFa-induced NFkB p65 translocation, primary screen, imaging, HUVEC, MLSMR starter and 10KST1 sets (AID 438;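 active = inhibition above 20% together with a positive visual image hit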;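 note: compound added about 3h40 before a 20 min TNFalpha stimulation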;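 for inhibition: signal is the nuclear over cytoplasmic p65 intensity ratio per well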); settings: HUVEC TNFa-induced p65 nuclear translocation; cell count: measured here: nuclei count (cytotoxicity indicator), at 2.08 µM; inhibition: at 2 µM, stronger effect = higher value, 0% TNFa-plus-vehicle, 100% no-TNFa wells
[2] = reduction of polyQ htt aggregates in cells – imaging, exon1htt(103Q)mCFP cells, high-content imaging, primary screen (AID 483;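 active = visual image review flags a hit and inhibition of aggregation exceeds 20%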;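 note: compound exposure lasted 3 days before fixation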;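 for nuclei count: percent of the per-plate median nuclei count of sample wells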); settings: exon1htt(103Q)mCFP cell line, aggregate imaging, at 2 µM; inhibition of aggregation: stronger effect = higher value; nuclei count: measured here: cell count, toxicity
[3] = endothelial E-selectin expression blockers – imaging, HUVEC, immunofluorescence, MLSMR starter and 10KST1 sets, primary screen (AID 487;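 active = visually confirmed hit in the image check and inhibition above 20%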;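 for inhibition: signal is fraction of cell area covered by stained E-selectin grains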;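 for nuclei count: 100% = median nuclei count of all wells on the same plate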); settings: HUVEC TNFalpha-induced E-selectin immunofluorescence imaging, at 2 µM; inhibition: stronger effect = higher value; nuclei count: measured here: cell number, toxicity
[4] = target: Voltage-gated potassium channel subunit beta-2 (Rattus norvegicus) (UniProt P62483); experiment: inhibitors of rat Kvbeta2 reductase activity – biochemical, NADPH fluorescence, primary screen (AID 622); settings: recombinant KvBeta, 4-cyanobenzaldehyde reduction, at 10 µM, stronger effect = higher value;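 note: slope of raw intensity against log time taken from 70 to 1610 s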
[5] = target: Voltage-gated potassium channel subunit beta-2 (Rattus norvegicus) (UniProt P62483); experiment: enhancers of rat Kvbeta2 NADPH turnover – biochemical, NADPH fluorescence, primary screen (AID 623;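 active = NADPH fluorescence slope more negative than the mean of all samples by about 3 SD, 99.7% confidence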;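 note: fluorescence intensity change per second fitted from 20 to 320 s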); settings: Recombinant KvBeta, NADPH fluorescence decrease slope, 10 min; at 10 µM; stronger effect = lower value
[6] = target: Alpha-2C adrenergic receptor (Homo sapiens) (UniProt P18825); experiment: compounds altering alpha2C-coupled GIRK flux – cell-based, HEK293 alpha2C/GIRK1/2, thallium flux, primary screen (AID 624;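 active = fluorescence slope after compound addition differing from the mean of all screened samples at 99.7% confidence, in either direction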;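 note: slope of fluorescence ratio to pre-addition baseline per second over 15 to 24 s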); settings: thallium flux BTC fluorescence, at 10 µM, actives lie on both sides
[7] = blockers of RIG-like receptor reporter activation – cell-based, Sendai virus stimulus, luciferase, 10K MLSCN set, TLR/RLR signaling modifier project, primary screen (AID 602276;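 active = inhibition at or above 50% at 10 µM; inactive = inhibition below 50%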;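 note: firefly luciferase from ISG56 promoter only with Renilla not read in this screen; 0% = Sendai virus plus DMSO and 100% = medium plus DMSO without virus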); settings: HEK293 RL24 IRF3 luciferase reporter, at 10 µM, stronger effect = higher value
[8] = TLR3 IRF3 reporter activation blockers – cell-based, poly I:C stimulus, luciferase, 10K MLSCN set, primary screen (AID 602277;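 active = inhibition of the reporter signal at or above 50%; inactive = inhibition below 50%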); settings: HEK293-TLR3 RL24 IRF3 luciferase reporter, at 10 µM, stronger effect = higher value

Chain of Alpha-2C adrenergic receptor (Homo sapiens) (P18825 whole entry, looked up): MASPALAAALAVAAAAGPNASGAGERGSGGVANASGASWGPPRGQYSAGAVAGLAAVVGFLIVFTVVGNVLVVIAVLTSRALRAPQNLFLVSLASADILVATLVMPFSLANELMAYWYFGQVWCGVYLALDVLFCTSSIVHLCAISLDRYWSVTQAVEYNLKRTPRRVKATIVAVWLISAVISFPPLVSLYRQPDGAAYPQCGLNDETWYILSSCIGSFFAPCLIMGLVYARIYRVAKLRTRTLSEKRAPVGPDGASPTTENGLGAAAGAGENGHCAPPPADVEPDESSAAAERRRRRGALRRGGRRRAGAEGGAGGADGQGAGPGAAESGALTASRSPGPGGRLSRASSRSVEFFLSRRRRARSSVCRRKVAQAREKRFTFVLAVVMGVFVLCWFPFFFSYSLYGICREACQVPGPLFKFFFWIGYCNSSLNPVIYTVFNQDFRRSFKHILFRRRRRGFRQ
Chain of Voltage-gated potassium channel subunit beta-2 (Rattus norvegicus) (P62483 whole entry, looked up): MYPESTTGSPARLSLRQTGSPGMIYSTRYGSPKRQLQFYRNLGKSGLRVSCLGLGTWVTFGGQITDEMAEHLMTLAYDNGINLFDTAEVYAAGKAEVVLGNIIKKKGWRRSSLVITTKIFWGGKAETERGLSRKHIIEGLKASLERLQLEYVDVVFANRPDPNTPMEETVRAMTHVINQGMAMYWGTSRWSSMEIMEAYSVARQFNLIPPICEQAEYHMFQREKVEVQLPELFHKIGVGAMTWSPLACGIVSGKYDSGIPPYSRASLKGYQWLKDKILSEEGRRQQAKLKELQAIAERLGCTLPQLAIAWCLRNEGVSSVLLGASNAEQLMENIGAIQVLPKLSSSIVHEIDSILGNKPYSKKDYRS

Row | SMILES | cell count [1] | inhibition [1] | inhibition of aggregation [2] | nuclei count [2] [%] | inhibition [3] | nuclei count [3] [%] | fluorescence slope [4] | NADPH fluorescence slope [5] | slope [6] | inhibition [7] | inhibition [8]
1 | CC1Cc2ccccc2N1C(=O)c1cnsn1 (centres undefined) | 623 | -4.5% (inactive) | -10.5% (inactive) | 103 | -138% (inactive) | 111 | -0.489 (inactive) | -0.000237 (inactive) | 0.00637 (inactive) | -9.05% (inactive) | -3.1% (inactive)
2 | Cc1nc2sc(C(c3cccc(F)c3)N3CCC(C)CC3)c(O)n2n1 (centres undefined) | 231 | -5.4% (inactive) | -13.1% (inactive) | 109 | 9.7% (inactive) | 108 | -0.524 (inactive) | -7.2e-05 (inactive) | 0.00644 (inactive) | 14.4% (inactive) | 17% (inactive)
3 | Cc1cccc(N(CC(=O)Nc2ccc(CC#N)cc2)S(C)(=O)=O)c1 | 487 | -15.7% (inactive) | -17.9% (inactive) | 106 | -87.9% (inactive) | 109 | -0.483 (inactive) | -2.6e-05 (inactive) | 0.00518 (inactive) | 16.7% (inactive) | 28.7% (inactive)
4 | Cc1nc2oc3c(NCc4ccccn4)ncnc3c2c2c1COC(C)(C)C2 | 366 | -2.9% (inactive) | 2.7% (inactive) | 78.1 | -75.4% (inactive) | 117 | -0.431 (inactive) | -4.2e-06 (inactive) | 0.00661 (inactive) | 9.92% (inactive) | 12.7% (inactive)
5 | COc1ccccc1N1CCN(S(=O)(=O)CC23CCC(CC2=O)C3(C)C)CC1 (centres undefined) | 522 | -8.1% (inactive) | 20.7% (inactive) | 103 | -64.4% (inactive) | 157 | -0.452 (inactive) | -3.6e-05 (inactive) | 0.00394 (inactive) | 9.34% (inactive) | 25.6% (inactive)
6 | COc1ccccc1-c1cc(C(=O)Nc2cc(C)nn2-c2ccccc2)no1 | 478 | -9.3% (inactive) | -24.6% (inactive) | 111 | 4.5% (inactive) | 109 | -0.381 (inactive) | -2e-05 (inactive) | 0.00489 (inactive) | -1.99% (inactive) | 16% (inactive)
7 | Cc1onc(-c2ccccc2Cl)c1C(=O)Nc1cnn(Cc2ccccc2)c1 | 545 | 1.1% (inactive) | -4% (inactive) | 121 | 15.1% (inactive) | 120 | -0.545 (inactive) | 6.7e-06 (inactive) | 0.00545 (inactive) | 14.3% (inactive) | 32.6% (inactive)
8 | COC(=O)CCCCC(=O)C1C(=O)CC(C)(C)C(C(=O)OC)C1=O (centres undefined) | 431 | -0.3% (inactive) | -13.3% (inactive) | 96.5 | -1.3% (inactive) | 121 | -0.49 (inactive) | 4.5e-05 (inactive) | 0.00358 (inactive) | -9.68% (inactive) | 3.35% (inactive)
9 | CCc1nnc(NC(=O)CCC(=O)Nc2ccccc2)s1 | 554 | 7.2% (inactive) | -10.2% (inactive) | 97.2 | 33.2% (inactive) | 93.4 | -0.384 (inactive) | -6.1e-05 (inactive) | 0.00537 (inactive) | 9.85% (inactive) | 2.44% (inactive)
10 | c1ccc(Cn2nnnc2CN2CCCC2)cc1 | 433 | -9.4% (inactive) | 2.6% (inactive) | 100 | -38.6% (inactive) | 94 | -0.499 (inactive) | -2.2e-05 (inactive) | 0.00601 (inactive) | 14.5% (inactive) | 19.4% (inactive)
11 | c1ccc(CSCc2cn3ccsc3n2)cc1 | 664 | 1.2% (inactive) | 5.1% (inactive) | 107 | -84.7% (inactive) | 131 | -0.583 (inactive) | -4.2e-05 (inactive) | 0.00621 (inactive) | -50.3% (inactive) | -132% (inactive)
12 | CCOc1ccc2cc(C#N)c(SCC(=O)N3CCC(C)CC3)nc2c1 | 447 | 0.5% (inactive) | 6% (inactive) | 107 | -92.8% (inactive) | 138 | -0.242 (inactive) | 2.6e-06 (inactive) | 0.00566 (inactive) | 18.2% (inactive) | 7.14% (inactive)
13 | Cn1cnc2c(N3CCCCC3)nccc21 | 720 | -31% (inactive) | 0.5% (inactive) | 97.8 | -88.5% (inactive) | 122 | -0.417 (inactive) | -0.000121 (inactive) | 0.00681 (inactive) | 7.97% (inactive) | 22.8% (inactive)
14 | Cc1c(NS(=O)(=O)c2ccc3c(c2)n(C)c(=O)n3C)c(=O)n(-c2ccccc2)n1C | 582 | 2.7% (inactive) | -2% (inactive) | 99.2 | 28% (inactive) | 93 | -0.616 (inactive) | 1.5e-05 (inactive) | 0.00372 (inactive) | 15.8% (inactive) | 13.4% (inactive)
15 | Cc1nn(-c2ccccc2)c2c1C(O)n1c(nc3ccccc31)S2 (centres undefined) | 453 | 2.5% (inactive) | 8.2% (inactive) | 83 | -10.2% (inactive) | 100 | -0.466 (inactive) | -0.000266 (inactive) | 0.00554 (inactive) | 14% (inactive) | 28.4% (inactive)
16 | CC(C)[C@H](NC(=O)NCc1ccc(Cl)cc1)C(=O)O | 190 | -16.4% (inactive) | 20.4% (inactive) | 70.5 | 11.6% (inactive) | 87.2 | -0.604 (inactive) | -3.7e-05 (inactive) | 0.00337 (inactive) | 13% (inactive) | 19.3% (inactive)
17 | CC1CCc2c(sc3c2C2=NS(=O)(=O)CCN2C=N3)C1 (centres undefined) | 188 | 2.9% (inactive) | 2.7% (inactive) | 87.1 | -5.5% (inactive) | 108 | -0.582 (inactive) | -6.8e-05 (inactive) | 0.00732 (inactive) | 11.9% (inactive) | 33.3% (inactive)
18 | Cc1nc(N2CCN(c3ncccn3)CC2)c2oc3ccccc3c2n1 | 583 | -8.7% (inactive) | 0.3% (inactive) | 106 | -56.1% (inactive) | 104 | -0.432 (inactive) | -1.4e-05 (inactive) | 0.00731 (inactive) | -3.03% (inactive) | -57.2% (inactive)
19 | Cn1c(=O)oc2cc(S(=O)(=O)N3CCCC(C(=O)NCC4COc5ccccc5O4)C3)ccc21 (centres undefined) | 751 | -1.9% (inactive) | -6.6% (inactive) | 105 | -40.9% (inactive) | 124 | -0.575 (inactive) | 1.7e-05 (inactive) | 0.00726 (inactive) | -12.4% (inactive) | -5.33% (inactive)
